# In ChEMBL document CHEMBL4513216, “Probing the Open Global Health Chemical Diversity Library for Multistage-Active Starting Points for Next-Generation Antimalarials” (ACS Infect Dis, 2020):
# Screen size: about 69,000 compounds; about 8,600 (12%) showed an effect of 50% or more. The entries come from a sample that favours strong results as a whole.
# Tested on: Plasmodium berghei
# Assay: Screen against P. berghei liver stage (PbLuc), transformed with Luciferase, at 10uM
# Format: functional, HepG2
# Conditions: tested at 10 uM
row,SMILES,INHIBITION
1,COc1c(C2CCCN2C(=O)c2scnc2C)c(C)nn1C (stereo unspecified),25.1%
2,COCCN1C[C@@H]2OCCN(c3ccnc(N(C)C)n3)[C@@H]2C1,-16.9%
3,CCOC(=O)c1sc(NC(=O)C(C)(C)C)c(C#N)c1C,-43.6%
4,Cc1nonc1CN(C)Cc1cnn(-c2ccc(Cl)cc2)c1,-8.58%
5,CCc1c(C)sc2nc3n(CCN4CCOCC4)nc(SC)n3c(=O)c12,17.7%
6,Oc1ccc2oc3c(c2c1CN1CCOCC1)CCCC3,-115%
7,CCOc1cc(CNCc2cnc(C)cn2)c(Cl)cc1OC(C)C,63.5%
8,COCCN1CCC2(COCc3cnc(N4CCOCC4)nc32)C1 (stereo unspecified),52.3%
9,Cc1cnc(CN(C)C2CCN(CCCc3cnn(C)c3)C2)o1 (stereo unspecified),48.2%
10,CCNC(=O)[C@@H]1C[C@H](N)CN1C1CCN(c2ccccc2OC)CC1,55.4%
11,OC1(CN2CCC(Oc3cccc(C(F)(F)F)c3)CC2)CNCCOC1 (stereo unspecified),37.1%
12,COCCC1COC2(CCN(C(=O)c3ccsc3)CC2)C1 (stereo unspecified),57.9%
13,CS(=O)(=O)CCOc1nc(-c2ccccc2Cl)no1,-3.94%
14,COC(=O)c1ccoc1CN(C)Cc1cc(OC)c(OC)cc1C,7.43%
15,O=C(NCc1nnc2n1CCC2)N1CCC2(CCCCC2)CC1,75.7%
16,CC(C)Cn1cc2nc(N)[nH]cc-2c1=O,29.2%
17,COc1coc(CN2CCCC3(CCC(=O)N(CC4CC4)C3)C2)cc1=O (stereo unspecified),33.2%
18,CCC(C)(C)NC(=O)c1nnn(-c2cccc3c2CCN(C)C3)c1C,36.3%
19,Cn1nccc1-c1nnn2c1COC(CNCc1nccs1)C2 (stereo unspecified),38.3%

row,SMILES,INHIBITION
1,Cc1ccccc1CN1CCCN(C(=O)c2ccn(C)c(=O)c2)CC1,-7.46%
2,CC(C)NC(=O)c1nnn(-c2cccc(F)c2)c1C1CC1,-18.9%
3,CN(Cc1ccco1)C(=O)C1CSCN1C(=O)C1CCC1 (stereo unspecified),-16%
4,O=C(NCCNc1cnccn1)N1CCN(c2nccs2)CC1,29.2%
5,CC(C)CC(=O)N1CC[C@@H]2[C@H](CC1)N(Cc1cccnc1)CCS2(=O)=O,20.4%
6,Cn1ccc(CN2CCC(COC3CCCC3)CC2)cc1=O,58%
7,Cn1ccc(C(=O)NCc2ccc(Cn3ccnc3)cc2)cc1=O,-7.17%
8,COc1ccc(C)cc1C(=O)N1CCCC(n2nc(C)nc2C)C1 (stereo unspecified),-9.37%
9,Cn1cc2ncn(CCCOc3cccnc3)c(=O)c2n1,14.3%
10,CCc1cccc(OCC(=O)NC(C)c2nnc3n2CCC3)c1 (stereo unspecified),-27.8%
11,CC(C)=CCN1C(=O)[C@@H]2CC[C@H]1CN(c1ncccc1F)C2,12.7%
12,CCn1c(CNC(=O)Nc2nc(C)c(C)o2)nc2ccccc21,44.8%
13,Cn1c(CNCC2CCCN2c2cccnn2)nc2ccccc21 (stereo unspecified),-0.113%
14,Cc1nc2cc(C3CCN(Cc4cccc(F)c4F)C3)nn2c(O)c1C.O=C(O)CC(O)(CC(=O)O)C(=O)O (stereo unspecified),90.4%
15,OC1COCCN(Cc2cccc(N3CCOCC3)c2)C1 (stereo unspecified),15.9%
16,COc1cccc(CN2CCCC2c2cccc(F)c2)c1OC (stereo unspecified),1.45%
17,CNC(=O)CC1CC2(CCNCC2)c2cc(F)ccc21 (stereo unspecified),44.8%
18,Cc1nnc2n1CCN(CCOc1cccc(C#N)c1)C2,44.1%
19,COC(=O)c1cccn1C1CCN(S(=O)(=O)c2ccccc2)CC1,19.5%

row,SMILES,INHIBITION
1,Cc1cc(C)cc(CNC(c2ccccc2)c2nccn2C)c1 (stereo unspecified),41.15%
2,O=C(NCCOc1ccc2c(c1)OCO2)N1CCC1,23.4%
3,COc1cccc(CC(=O)N2CCCC(n3nc(C)cc3C)C2)c1 (stereo unspecified),5.03%
4,CCc1ccc(C(=O)N2CCN(Cc3ccc(F)cc3)CC2)s1,68.5%
5,COCCCNc1nc(CNC(=O)C2CCC2)cc(-c2ccco2)n1,-3.34%
6,CC(=O)NCC1CCN(CC2CCOc3ccccc3C2)CC1 (stereo unspecified),37.8%
7,CCn1cnnc1C1CCN(C(=O)c2ccnc(N(C)C)c2)CC1,31.6%
8,Cc1cc(C)n(C2=NC(NCCCO)c3c(sc4c3CCCC4)N2)n1 (stereo unspecified),79.7%
9,CC(NC(=O)CNc1cc2c(cc1Cl)NC(=O)CO2)c1ccco1 (stereo unspecified),17.1%
10,Cc1ncsc1C(=O)N1CCN(Cc2cscn2)CC1,16%
11,CN(C)C(=O)CCCS(=O)(=O)Cc1cc(Cl)c2c(c1)OCO2,30.6%
12,Cc1ccccc1C(=O)CN1C(=O)c2ccccc2CS1(=O)=O,10.1%
13,Cc1occc1C(=O)N1CCCC1c1ccc(C(=O)N2CCOCC2)s1 (stereo unspecified),-60.2%
14,COCCn1ccc2c(C(=O)NCC3CCCO3)cccc21 (stereo unspecified),23.7%
15,Cc1cc(CNCC2CCCN(C(=O)OC(C)(C)C)C2)no1 (stereo unspecified),39%
16,CCCNC(=O)c1cnc(N(C)C)nc1COC,-10.3%
17,COc1ccc2nc(C3CC3)cc(C(=O)NCc3ncnn3C)c2c1,10.7%
18,CC(C)SCC(=O)N1CCc2c(nc(N(C)C)nc2N(C)C)C1,61.1%
